Measurements: PubChem BioAssay (Tox21)
Inconclusive results are not listed. Active and inactive are the calls of the source. Calls follow the shape of the dose curve; as a rule, active = well fitted activation curve with a large enough effect in the signal ratio in the repeat runs (not every such curve was filed as active); inconclusive = weak or mixed curves; inactive = flat fitted curve, though single readings scatter; the % refers to the signal ratio.

Assay: qHTS assay to identify small molecule agonists of H2AX (AID 1224845)
Details: CHO-K1 phospho-H2AX Ser139 HTRF, 3 h; series mostly up to 154 µM; activation (H2AX phosphorylation): at the top concentration
Description: National Center for Advancing Translational Sciences [NCATS]
NIH Chemical Genomics Center [NCGC]
U.S. Environmental Protection Agency [EPA]
National Institutes of Environmental Health Sciences [NIEHS]
National Toxicology Program [NTP]
U.S. Food and Drug Administration [FDA]
HTRF phospho-H2AX (Ser139) assay (Cisbio Bioassays, US) enables the quantitative detection of the histone variant H2AX when phosphorylated on serine 139. When double-stranded DNA breaks, either by ionizing radiation or endogenous physiological processes, H2AX becomes phosphorylated at Ser139. This phospho-Ser139 serves as a sensitive biomarker for the detection of such breaks, localizing the site of DNA repair. So, HTRF phospho-H2AX Ser139 is a pertinent assay to study genome stability, the cell cycle, DNA repair, and it serves as a biomarker for cancer, and to understand aging. Wild type CHO-K1 cells were used to identify the inducers of Phospho-H2AX Ser 139 from the Tox21 10K compound collections.
Tox21 Assay Protocol Summary:
The CHO-K1 cells suspended in culture medium containing 10% FBS were dispensed at 1000 cells/ 3 ul/well in 1536-well white wall/solid bottom plates (Greiner Bio-One North America, NC) using a Multidrop Combi (Thermo Fisher Scientific Inc., Waltham, MA). After the assay plates were incubated at 37C overnight, 23 nl of compounds at 15 concentrations (from 5-48 columns) or positive control (from 1 to 4 columns) were transferred to the assay plates using a Pintool station (Wako, San Diego, CA) into each well resulting in a final DMSO concentration of 0.76%. After 3hr incubation at 37C, 1 uL/well Supplemented Lysis buffer (diluted 100 fold blocking reagent in lysis buffer) (HTRF Phospho-H2A.X (S139) Assay kit from Cisbio US Inc., Bedford, MA) was added using a Flying Reagent Dispenser (FRD) (Aurora Discovery, CA). After 10sec spin at 1000 rpm in a plate centrifuge, the assay plates were incubated at room temperature for 30 min. Then followed by the addition of 1 uL/well detection buffer (containing a mixture of two antibodies, one labeled with cryptate, Anti pH2AX (S139)-K and another labeled with d2, Anti H2AX-d2) using FRD. After incubation at room temperature for 24 hr, the time resolved fluorescence at excitation 320 nm and emissions at 665 nm and 620 nm was measured using an Envision plate reader (PerkinElmer, Waltham, MA).
% is scaled to controls: 0 for no effect and ±100 for the full control effect.

Compound | activation (H2AX phosphorylation) | Potency
OCCCS | -1.81% (inactive) | –
NC(=O)c1ccccc1N | -1.37% (inactive) | –
CCCCOCC | -0.696% (inactive) | –
Cc1cccc(N(C)C)c1 | -7.6% (inactive) | –
CN1CN(C)CN(C)C1 | -0.429% (inactive) | –
CCCCCCCCCCCCCCCC | -1.05% (inactive) | –
OCCCc1cccnc1 | -0.177% (inactive) | –
CCc1cccc(C)c1 | 3.86% (inactive) | –
COc1ccc(C#N)cc1 | -3.03% (inactive) | –
Cc1cccc(Br)c1 | 1.29% (inactive) | –
O=C[C@H](O)[C@H](O)[C@H](O)CO | -3.2% (inactive) | –
CC1=C(/C=C/C(C)=C/C=C/C(C)=C/C(=O)Nc2ccc(O)cc2)C(C)(C)CCC1 | – | inactive
O=CC1CC1 | 2.2% (inactive) | –
CCOB(OCC)OCC | 1.09% (inactive) | –
Nc1ncnc2c1ncn2[C@@H]1O[C@H](COP(=O)(O)O)[C@@H](O)[C@H]1O | 7.17% [at 70.9 µM] (inactive) | –
CCOC(=O)CN | -2.64% (inactive) | –
Cc1cccc(C)n1 | -0.404% (inactive) | –
Cn1cnc2ncnc(N)c21 | 2.12% [at 70.9 µM] (inactive) | –
CCOC(OCC)C(=O)c1ccccc1 | -0.71% (inactive) | –
COc1cccc(OC)c1O | 7.86% (inactive) | –

Compound | activation (H2AX phosphorylation) | Potency
CCCCCCCC(C)=O | -0.26% (inactive) | –
CCC(C)c1cc([N+](=O)[O-])cc([N+](=O)[O-])c1OC(=O)OC(C)C (stereo not given) | 11.1% (inactive) | –
CO[Si](CCC1CCC2OC2C1)(OC)OC (stereo not given) | -5.66% (inactive) | –
COC(=O)CC#N | -0.118% (inactive) | –
SCCCCCCCCS | 1.97% (inactive) | –
C=CC/C=C/C/C=C/C/C=C/C | -0.601% (inactive) | –
CCC(C)c1ccccc1 (stereo not given) | -2.67% (inactive) | –
Clc1nc2ccccc2s1 | 0.517% (inactive) | –
CS(C)(=O)=O | 3.61% (inactive) | –
C=CC(=C)CC/C=C(\C)CCC=C(C)C | -0.467% [at 31.6 µM] (inactive) | –
CCN(CC)CCNc1ccc(CO)c2sc3ccccc3c(=O)c12 | 7.35% [at 70.9 µM] (inactive) | –
CN1[C@@H]2CC[C@H]1CC(OC(=O)C(CO)c1ccccc1)C2 (stereo not given in full) | 0.154% (inactive) | –
Cc1cncc(C)c1 | -0.274% (inactive) | –
C/C=C/c1ccc(OC)c(OC)c1 | 0.269% (inactive) | –
Cc1ccc2ccc3cccc4ccc1c2c34 | 0.0803% (inactive) | –
NCCCC(O)(P(=O)(O)O)P(=O)(O)O | -1.99% [at 70.9 µM] (inactive) | –
CC(=O)Oc1ccc(C2(c3ccc(OC(C)=O)cc3)C(=O)Nc3ccccc32)cc1 | -0.107% [at 70.9 µM] (inactive) | –
C/C=C/C(=O)C1=C(C)CCCC1(C)C | -2.21% (inactive) | –
CCOC(=O)C1=C(C)NC(C)=C(C(=O)OCC)C1c1ccccc1/C=C/C(=O)OC(C)(C)C | -7.8% [at 70.9 µM] (inactive) | –
COc1ccccc1C=O | -0.659% (inactive) | –
